Drawing on the supplement of paper PMC11150407, this text covers cell viability for 78 compounds.

Screen size: about 2,100 compounds; about 180 (8.6%) showed an effect of 50% or more. This excerpt belongs to a sample that is enriched for strong results.

For the experiment, the system named is MOLM1 and UCSD/AML1 (averaged). The experiment can be described thus: cell viability relative to DMSO control (POC); higher = less growth inhibition. Conditions: 1 µM; 72 h. Here is the method: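 Primary viability screen in the 3q26 EVI1-high AML cell lines MOLM1 and UCSD/AML1 (1.5e3 cells/well, 384-well), compounds at 1 uM for 72 h. ATP CellTiter-Glo read-out given as percent of viable cells over DMSO control (POC), averaged over duplicates. DMSO was the negative control and 5 uM etoposide the positive control. This mapping covers the MicroSource Spectrum and Selleck anticancer libraries (drug names).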
A word on the cell viability: it is a read-out of living cells in per cent, often relative to untreated cells. `CC(=O)Oc1ccc2c(c1OC(C)=O)OCC1(O)Cc3c(cc(OC(C)=O)c(OC(C)=O)c3OC(C)=O)C21` (stereo not drawn): the cell viability was found to be 108%.

Take `COc1cc2ncnc(-n3nc(-c4ccccn4)nc3N)c2cc1OC`: the cell viability came to 67%.

Take `O=c1cc(-c2ccccc2)oc2cccc(O)c12`: the cell viability worked out at 119%.

Regarding `CC(C)c1c(O)c(-c2cc3c(c(C(C)C)c2O)CCC2C(C)(C)CCC[C@]32C)cc2c1CCC1C(C)(C)CCC[C@]21C` (stereo partly drawn), the cell viability came to 87.3%.

`COC(=O)C[C@H]1C(C)(C)C(=O)[C@@H]2CC3=C4CC(=O)O[C@@H](c5ccoc5)[C@]4(C)CC[C@@H]3[C@@]1(C)C2=O`: the cell viability was found to be 99.2%.

Regarding `C=C1CCC2C(CC2(C)C)C(=O)CCC1O` (stereo not drawn), the cell viability turned out to be 104%.

`CC1(C)C2CC(=O)O[C@@]3(C)C4=CC(=O)O[C@@H](c5ccoc5)[C@]4(C)CCC3[C@@]2(C)C=C[C@H]1O` (stereo partly drawn): the cell viability came out at 95.9%.

For the compound `Cn1cncc1[C@@](N)(c1ccc(Cl)cc1)c1ccc2c(c1)c(-c1cccc(Cl)c1)cc(=O)n2C` [Tipifarnib (Zarnestra)], the cell viability is 36.5%.

Turning to `CO[C@@]12[C@H](COC(N)=O)C3=C(C(=O)C(C)=C(N)C3=O)N1C[C@@H]1N[C@@H]12`, the cell viability was 13%.

As for `C=CCc1ccc(OC(=O)c2ccccc2)c(OC)c1`, the cell viability was found to be 95.6%.

As to `O=c1c2cc(O)c(O)cc2oc2cc(O)c([C@@H]3O[C@H](CO)[C@@H](O)[C@H](O)[C@H]3O)c(O)c12`, the cell viability was determined as 96.4%.

Regarding `CC1(C)C(=O)[C@H]2C[C@]3(O)C4=CC(=O)O[C@@H](c5ccoc5)[C@@]4(C)CCC3[C@](C)(C2=O)[C@H]1CC(=O)O` (stereo partly drawn), the cell viability is 95.4%.

Consider `CCOC(=O)c1c(C)cc(OC)cc1O`, for which the cell viability was found to be 95.3%.

With `COc1cnc(NS(=O)(=O)c2ccc(N)cc2)nc1`, the cell viability came out at 100%.

With `Nc1ccc(S(=O)(=O)Nc2ccccn2)cc1`, the cell viability stood at 100%.

Take `COc1ccc(S(=O)(=O)Nc2cccnc2Nc2ccc(O)cc2)cc1`: the cell viability came to 49.4%.

Consider `C=C1C2CC[C@@]3(C)[C@H](c4ccoc4)OC(=O)C[C@]13O[C@H]1CC(O)C(C)(C)C(CC(=O)OC)[C@@]21C` (stereo partly drawn) [3alpha-HYDROXY-3-DEOXYANGOLENSIC ACID METHYL ESTER], for which the cell viability is 97.3%.

Regarding `O=C(O[C@@H]1Cc2c(O)cc(O)cc2O[C@@H]1c1cc(O)c(=O)c2c(O)c(O)cc([C@H]3Oc4cc(O)cc(O)c4C[C@H]3O)c2c1)c1cc(O)c(O)c(O)c1`, the cell viability was 101%.

As for `C=C[C@@](C)(O)CCC1C(=C)CCC2[C@@](C)(CO)CCC[C@]12C` (stereo partly drawn), the cell viability came to 112%.

Take `COc1cc(O)c(C(C)=O)c(O)c1`: the cell viability was determined as 110%.

As to `CS(=O)(=O)N1CCc2c(-c3cnc(N)nc3)nc(N3CCOCC3)nc21`, the cell viability amounted to 47.5%.

Turning to `CC(=O)Nc1ccccc1`, the cell viability was 101%.

Consider `CC(C)[C@H](C(=O)Nc1ccc(C(=O)NO)cc1)c1ccccc1`, for which the cell viability is 0.459%.

On to `O=C(Nc1ccc(C(=O)O)c(O)c1)c1ccccc1`, for which the cell viability is 96.4%.

As to `O=c1c(O)c(-c2ccc(O)c(O)c2)oc2cc(O)ccc12`, the cell viability is 94%.

Take `C[C@]12CCC3c4ccc(OS(=O)(=O)O)cc4CCC3C1CC[C@H]2O` (stereo partly drawn): the cell viability is 98.1%.

As for `O=C(O)c1cc(=O)c(O)c2c(O)c(O)c(O)cc2c1`, the cell viability stood at 115%.

For the compound `CNc1ccccc1C(=O)N1CCc2c([nH]c3ccccc23)C1=O`, the cell viability was determined as 88.5%.

For `Cc1occc(=O)c1O`, the cell viability was 103%.

With `Cc1nc(Nc2ncc(C(=O)Nc3c(C)cccc3Cl)s2)cc(N2CCN(CCO)CC2)n1`, the cell viability turned out to be 29.5%.

For the compound `CCCC(=O)[O-].[Na+]` [Sodium butyrate], the cell viability is 91.3%.

On to `Cn1cc(-c2ccc3nnc(Sc4ccc5ncccc5c4)n3n2)cn1`, for which the cell viability is 82.3%.

As for `OCCn1cc(-c2cnc3nnn(Cc4ccc5ncccc5c4)c3n2)cn1`, the cell viability came out at 26.7%.

Take `Cn1cc(-c2ccc3nnc(C(F)(F)c4ccc5ncccc5c4)n3n2)cn1`: the cell viability stood at 101%.

On to `C[C@]12CC[C@H](O)CC1=CC[C@@H]1[C@@H]2CC[C@]2(C)C(c3cccnc3)=CC[C@@H]12` [Abiraterone (CB-7598)], for which the cell viability was 102%.

Consider `COc1cc2c(cc1OC)[C@@H]1Cc3ccc(OC)c(OC)c3CN1CC2`, for which the cell viability is 108%.

Turning to `CN(C)CCOc1ccc(-c2nc(-c3ccncc3)c(-c3ccc4c(c3)CC/C4=N\O)[nH]2)cc1`, the cell viability stood at 76.1%.

As for `COc1cc(/C=C/C(=O)O)ccc1O`, the cell viability is 104%.

As to `O=C1C=C2CC3(O)COc4cc(O)ccc4C3=C2C=C1O` (stereo not drawn), the cell viability is 99.3%.

Take `Cc1cnc(NC(=O)Nc2cc(Br)c(C)cc2OC[C@@H]2CNCCO2)cn1`: the cell viability stood at 46.1%.

As to `COc1c2ccoc2nc2c(OC)c(OCC(O)C(C)(C)O)ccc12` (stereo not drawn), the cell viability came out at 90.2%.

For the compound `CC(C)=CC1C(CO)C1(C)C` (stereo not drawn), the cell viability came out at 104%.

In the case of `Nc1ncn([C@@H]2O[C@H](CO)[C@@H](O)[C@H]2O)c(=O)n1`, the cell viability came out at 77.4%.

Consider `Nc1nc(Cl)nc2c1ncn2[C@H]1C[C@H](O)[C@@H](CO)O1` [Cladribine], for which the cell viability stood at 5.67%.

Regarding `Nc1ncnc2c1ncn2[C@H]1C[C@H](O)[C@@H](CO)O1`, the cell viability turned out to be 90.9%.

`O=c1[nH]c(=O)n([C@H]2C[C@H](O)[C@@H](CO)O2)cc1F`: the cell viability stood at 83.1%.

`COc1nc(N)nc2c1ncn2[C@@H]1O[C@H](CO)[C@@H](O)[C@@H]1O` [Nelarabine (Arranon)]: the cell viability worked out at 109%.

In the case of `Nc1ncn([C@H]2C[C@H](O)[C@@H](CO)O2)c(=O)n1` [Decitabine], the cell viability worked out at 41.3%.

Turning to `O=c1[nH]c(=O)n([C@H]2C[C@H](O)[C@@H](CO)O2)cc1F` [Floxuridine], the cell viability is 64.4%.

For `Nc1ncnc2c1ncn2[C@@H]1O[C@H](COP(=O)(O)O)[C@@H](O)[C@H]1O`, the cell viability turned out to be 99.1%.

Take `Nc1nc(Cl)nc2c1ncn2[C@@H]1O[C@H](CO)[C@@H](O)[C@@H]1F` [Clofarabine]: the cell viability was 6.72%.

As to `Nc1nc(F)nc2c1ncn2[C@@H]1O[C@H](COP(=O)(O)O)[C@@H](O)[C@@H]1O` [Fludarabine Phosphate (Fludara)], the cell viability is 44.2%.

For the compound `Nc1nc(F)nc2c1ncn2[C@@H]1O[C@H](COP(=O)(O)O)[C@@H](O)[C@@H]1O`, the cell viability stood at 74.4%.

In the case of `NC(=O)c1ccc[n+]([C@@H]2O[C@H](COP(=O)([O-])OP(=O)(O)OC[C@H]3O[C@@H](n4cnc5c(N)ncnc54)[C@H](O)[C@@H]3O)[C@@H](O)[C@H]2O)c1`, the cell viability stood at 81.6%.

As for `Nc1ncn([C@@H]2O[C@H](CO)[C@@H](O)[C@H]2O)c(=O)n1` [Azacitidine (Vidaza)], the cell viability came out at 84.2%.

Take `CCc1cn([C@H]2C[C@H](O)[C@@H](CO)O2)c(=O)[nH]c1=O`: the cell viability is 91.5%.

In the case of `Nc1nc(F)nc2c1ncn2[C@@H]1O[C@H](CO)[C@@H](O)[C@@H]1O` [Fludarabine (Fludara)], the cell viability was 53%.

Take `OC[C@@H](O)[C@@H](O[C@@H]1O[C@H](CO)[C@@H](O)[C@H](O)[C@H]1O)[C@H](O)[C@@H](O)CO`: the cell viability came to 92.2%.

As to `COc1ccc([C@H]2Oc3cc(OC)cc(OC)c3C[C@H]2O)cc1`, the cell viability worked out at 98.4%.

As to `COC(=O)C[C@H]1C2(C)CC34OC5(C)O[C@@]6([C@H](OC)C(OC(=O)C(C)C)[C@]7(C)C(/C(=C(/OC)C(C)C)C(=O)O[C@H]7c7ccoc7)[C@@]6(O5)[C@H](OC)[C@@]3(OC)C2OC(C)=O)[C@]14C` (stereo partly drawn), the cell viability came out at 105%.

In the case of `Cc1c(C(=O)O)c(O)cc2c1C(=O)c1c(O)c([C@@H]3O[C@H](CO)[C@@H](O)[C@H](O)[C@H]3O)c(O)c(O)c1C2=O`, the cell viability worked out at 92.5%.

As to `O=C(O)c1cccc(O)c1O`, the cell viability amounted to 107%.

As for `C[C@H]1[C@H](C)CC[C@]2(CO)CC[C@]3(C)C(=CC[C@@H]4[C@@]5(C)CC[C@H](O)C(C)(C)[C@@H]5CC[C@]43C)[C@H]12`, the cell viability is 110%.

Regarding `CC(=O)O[C@@H]1CC2C(C)(C)C(=O)CC[C@]2(C)C2CC[C@]3(C)C(=CC(=O)O[C@H]3c3ccoc3)[C@@]21C` (stereo partly drawn), the cell viability is 110%.

With `COc1c(OC)c2occc2c2oc(=O)ccc12`, the cell viability amounted to 117%.

Consider `CC(=O)O[C@H]1CC[C@]2(C)[C@H]3CC=C4[C@@H]5CC(C)(C)CC[C@]5(C)CC[C@@]4(C)[C@]3(C)CC[C@H]2C1(C)C` [beta-AMYRIN ACETATE], for which the cell viability amounted to 107%.

As to `CC(=O)CC(=O)CCC(=O)O`, the cell viability is 96.2%.

As for `CCOC(=O)c1c(C)cc(O)cc1O`, the cell viability turned out to be 104%.

`CC1=CCCC(C)=CCC(C)(C)C=CC1` [HUMULENE (alpha)]: the cell viability turned out to be 113%.

Consider `CN(C)Cc1ccc(-c2nc3cccc4c3n2CCNC4=O)cc1`, for which the cell viability amounted to 100%.

Turning to `CCC(=O)N1CCN(c2ccc(-n3c(=O)ccc4cnc5ccc(-c6cnc7ccccc7c6)cc5c43)cc2C(F)(F)F)CC1` [Torin 1], the cell viability turned out to be 20.8%.

Take `Nc1ccc(-c2ccc3ncc4ccc(=O)n(-c5cccc(C(F)(F)F)c5)c4c3c2)cn1` [Torin 2]: the cell viability worked out at 10%.

On to `COc1ccc2c3n(c(=NC(=O)c4cccnc4)nc2c1OC)CCN3`, for which the cell viability turned out to be 64.3%.

Regarding `COc1cc(C)c(C(=O)O)c(O)c1`, the cell viability is 100%.

For the compound `S=C(NCc1ccc2c(c1)OCO2)N1CCN(c2ncnc3c2oc2ccccc23)CC1` [Amuvatinib (MP-470)], the cell viability was determined as 77.9%.

On to `COC(=O)[C@@H]1OC(=O)[C@H]2O[C@@]23[C@@]1(C)CCC1[C@@]2(C)CCC(=O)C(C)(C)C2C[C@@H](OC(C)=O)[C@]13C` (stereo partly drawn), for which the cell viability was found to be 99%.

Turning to `O=C(Nc1c[nH]nc1-c1nc2ccc(CN3CCOCC3)cc2[nH]1)NC1CC1`, the cell viability is 17.5%.

As for `CC(=O)Oc1cc(OC(C)=O)c2c(c1)O[C@H](c1ccc(OC(C)=O)c(OC(C)=O)c1)[C@H](OC(C)=O)C2`, the cell viability came out at 104%.
